This passage reports growth results from PubChem BioAssay (NCI).

About 83,000 compounds went through this panel and 20% of them were active in at least one assay; those are over-represented in the sample as a whole.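 In brief: 96-well plates, 48 h treatment, single concentration, percent growth endpoint.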 The source made the active and inactive calls.

The experiment concerns HCT-15 colon. Description: NCI-60 one-dose screen, 48 h (100 = growth as untreated, 0 = no growth, -100 = all killed). The note with it: 10 µM. Here is the method: Growth inhibition of the HCT-15 human tumor cell line is measured as a screen for anti-cancer activity. Cells are grown in 96 well plates and exposed to the test compound for 48 hours. Compounds are tested at a single concentration, which is 10^-5 M for most compounds. The reported endpoint is percent growth (GI% or GIPRCNT), where numbers from 0 - 100% represent growth inhibition, and numbers from -100% - 0 represent cell death. For example, a value of 40 represents 60% growth inhibition. A value of 0 means no net growth occurred over the course of the experiment. A value of -40 indicates 40% of cells at the beginning of the experiment died by the end of the experiment. A value of -100 means all cells are dead at the end of the experiment.
NCI-60 Human Tumor Cell Lines Screen was performed using the standard one-dose NCI protocol, which is described in more detail at https://dtp.cancer.gov/discovery_development/nci-60/default.htm.
Compounds with GIPRCNT values below 10 were considered active. Activity score was based on GIPRCNT using the following formula: […]
Score is 0 for GIPRCNT values of 100 or above, 50 for GIPRCNT values of 0, and 100 for GIPRCNT values of -100.
For `COc1cc2c3c(n(C4CCNCC4)c(=O)c2cc1OC)-c1cc2c(cc1C3=O)OCO2`, the growth was -73.8% (active). Next, `Cc1ccc(C(SCC(N)C(=O)O)(c2ccc(C)cc2)c2ccc(C)cc2)cc1` (stereo not given): 30.1% (inactive); `CC(C)(C)OC(=O)N1CCc2c(sc3ncnc(N/N=C/c4cccc5ccccc45)c23)C1`: 6.88% (active). Next, `O=C1/C=C/[C@@H](O)[C@@H]2C[C@@H](O)C[C@H]2/C=C/CCC[C@H](CCc2ccc(NC(=S)Nc3ccc4c(c3)C(=O)OC43c4ccc(O)cc4Oc4cc(O)ccc43)cc2)O1`: 3.98% (active). Turning to `COc1cc2c3c(n([C@@H]4CCOC4)c(=O)c2cc1OC)-c1cc2c(cc1C3=O)OCO2`, the growth is 60.5% (inactive).

Regarding `OCC1OC2C(NC(=S)N2c2ccccc2)C(O)C1O` (stereo not given), the growth was 99.2% (inactive).

As for `COc1ccc(C(c2ccc(OCCN(C)C)cc2)c2cc3ccccc3c3ccccc23)cc1` (stereo not given), the growth is -30.9% (active).

On to `CC(=O)[C@@]12O[C@](C)(c3ccccc3)O[C@@H]1CC1C3CCC4=CC(=O)CC[C@]4(C)C3CC[C@@]12C` (stereo not given in full), for which the growth is 71% (inactive).

As to `O=C(CCCCCCC(=O)Nc1ccccc1)NO`, the growth is 33.9% (inactive). Next, `COc1ccc(/C(C#N)=C/c2cccc(OC)c2OC)cc1`: 68.1% (inactive); `CN1CCc2c(sc3nc4n(-c5ccc(Cl)cc5)c(=O)[nH]n4c(=O)c23)C1`: 103% (inactive); `CN(C)c1ccc(/C=N/NC(=O)c2ccccc2Nc2cccc(C(F)(F)F)c2)cc1`: 78.2% (inactive). The same measure for `Nc1ccc(-c2cccs2)cc1NC(=O)c1ccc(CCCC(=O)Nc2ccc(C3CC3N)cc2)cc1` (stereo not given): 87.2% (inactive); for `CCOC(=O)c1sc2ncnc(Nc3ccc(NC(=O)Nc4ccc(Cl)cc4)cc3)c2c1C`: 33.9% (inactive). The same measure for `CCC(=O)OC1CCC2C3CCC(=O)OC3C(C)(CCC(=O)O)CC12C` (stereo not given): 24.2% (inactive); for `COc1cc(-c2nn(-c3ccc(NC(=O)NCCCNC(=O)c4ccccc4)cc3)cc2-c2ccncc2)ccc1Cl`: 20.3% (inactive); for `CCC(CC)n1c(C)cc(=O)n1C(CC)CC`: 106% (inactive).

Turning to `COc1ccc2c(c1)C(=O)/C(=C/c1ncc([N+](=O)[O-])n1C)O2`, the growth was 6.82% (active).

Take `CS(=O)(=O)c1nccc(-c2c(-c3cccc(OCc4ccc(F)cc4)c3)nc3sccn23)n1`: the growth was 59.2% (inactive).

Consider `CCOC(=O)c1cc(C(=O)c2cc(OC)cc(OC)c2)n2ncc3ccccc3c12`, for which the growth was 29.8% (inactive). The same measure for `CN1C(=O)C2(Nc3cc(Cl)ccc3S2)c2cc(Cl)ccc21` (stereo not given): 76.7% (inactive); for `O=C(Cn1cc(CO)nn1)Nc1nc2ccccc2s1`: 105% (inactive); for `CCN1CC(CCN2CCOCC2)C(C(c2ccccc2)c2ccccc2)C1=O` (stereo not given): 94.1% (inactive).

`CN(C)CCOc1ccc(-c2nc3sccn3c2-c2ccnc(S(C)(=O)=O)n2)cc1`: the growth was 101% (inactive). The same measure for `CC(C)[N+]1(C)C2CC[C@@H]1CC(OC(=O)C(CO)c1ccccc1)C2` (stereo not given in full): 107% (inactive); for `CCOC(=O)CSc1nc(-c2cc(OC)ccc2OC)cc(-c2ccc(OC)cc2)c1C#N`: 69.1% (inactive); for `CCN(CC)CCOc1cccc2c1C(=O)c1cccc(OCCN(CC)CC)c1C2=O`: 57% (inactive). Turning to `Cc1nn(-c2ccccc2)c2nc(Cl)c(C=O)c(-c3ccccc3)c12`, the growth was 94.8% (inactive). The same measure for `Cc1c[nH]c(=O)n(Cc2nnc(CCC(=O)c3nc4ccccc4[nH]3)o2)c1=O`: 65.3% (inactive); for `COc1cc(/C=C/c2cc(/C=C/c3ccc(O)c(OC)c3)nc(N)n2)ccc1O`: 29.5% (inactive). Next, `CCCCC/C=C/C/C=C/CCCCCCCC1=NC(C)(C)CN1C(C)C`: -3.26% (active); `Nc1ccccc1NC(=O)c1ccc(CCCC(=O)Nc2ccc(C3CC3N)cc2)cc1` (stereo not given): 87.4% (inactive); `CO[C@H]1CC(O[C@@H]2/C(C)=C/C[C@@H]3C[C@@H](C[C@]4(C=C[C@H](C)[C@@H](C5CCCCC5)O4)O3)OC(=O)[C@@H]3C=C(C)[C@@H](O)[C@H]4OC/C(=C\C=C\[C@@H]2C)[C@]43O)O[C@@H](C)C1O[C@H]1C[C@H](OC)[C@@H](O)[C@H](C)O1` (stereo not given in full): -79.2% (active).

Turning to `O=C(O)c1ccc(-n2cc(CNc3ccc(Oc4ccccc4)cc3)c(-c3ccccc3)n2)cc1`, the growth is 72.9% (inactive).

With `CC[N+](CC)=c1ccc2nc3c(cc(NCc4ccccc4)c4ccccc43)oc-2c1`, the growth is -45.8% (active). Next, `Cc1cc(CSc2ccccc2C(=O)N2CC=C(c3ccccc3)CC2)on1`: 95.2% (inactive); `CCOC(=O)c1cocc1C(=O)O`: 103% (inactive).

Consider `COc1cc(/C=C/c2cc(/C=C/c3ccc(O)c(OC)c3)n(C(=O)Nc3ccc(C)cc3)n2)ccc1O`, for which the growth was 15.2% (inactive).

On to `COc1cc(-c2nn(-c3cccc(NC(=O)CCN4CCN(Cc5ccccc5)CC4)c3)cc2-c2ccncc2)ccc1Cl`, for which the growth is 11.8% (inactive).

For the compound `COc1ccc(-c2nn(-c3cccc(Cl)c3)cc2-c2nc(N)[nH]c(=O)c2C#N)cc1`, the growth was 65.4% (inactive).
